# Laboratory results from paper PMC7862700, “An all-to-all approach to the identification of sequence-specific readers for epigenetic DNA modifications on cytosine”.
# Tests used:
# Test in all cases: DAPPL (digital affinity profiling via proximity ligation, sequencing); 10 mM Tris-HCl pH 7.5, 50 mM NaCl, 1 mM DTT, 4% glycerol, room temperature, 30 min; GST-TFs on glutathione beads, 16-mer random dsDNA library, 0.1% formaldehyde crosslink after washing; high values mean tight binding
# FEV = biological target: T1, FEV (Homo sapiens, UniProt Q99581 1-238); conditions: protein: recombinant; tags: N-terminal GST; dsDNA, one strand shown
# T1 sequence: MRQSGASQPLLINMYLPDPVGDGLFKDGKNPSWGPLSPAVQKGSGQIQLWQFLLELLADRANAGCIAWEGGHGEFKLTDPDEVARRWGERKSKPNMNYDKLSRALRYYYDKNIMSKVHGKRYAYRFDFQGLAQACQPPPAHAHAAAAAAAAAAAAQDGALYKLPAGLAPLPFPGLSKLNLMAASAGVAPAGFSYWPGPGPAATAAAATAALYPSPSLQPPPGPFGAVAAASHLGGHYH
# Outline: (§1)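 Human transcription factors fused to GST were expressed in yeast, captured on glutathione beads, given DNA barcodes and pooled with a GST-only negative control. Pools were incubated with 200 nmole of a 16-mer random double-stranded DNA library in Tris/NaCl/DTT/glycerol buffer at room temperature for 30 min. They were then washed, crosslinked with 0.1% formaldehyde, proximity-ligated (BsaI/T4 ligase, 1 h, 37 °C), PCR-amplified and sequenced on an Illumina NextSeq500. Binding signal is each 6-mer's read frequency for a factor divided by its frequency for the GST control.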
# ETV5 = ETV5 (Homo sapiens, UniProt P41161 1-510); conditions: protein: recombinant; tags: N-terminal GST; dsDNA, one strand shown
# Sequence of ETV5 (P41161 whole entry): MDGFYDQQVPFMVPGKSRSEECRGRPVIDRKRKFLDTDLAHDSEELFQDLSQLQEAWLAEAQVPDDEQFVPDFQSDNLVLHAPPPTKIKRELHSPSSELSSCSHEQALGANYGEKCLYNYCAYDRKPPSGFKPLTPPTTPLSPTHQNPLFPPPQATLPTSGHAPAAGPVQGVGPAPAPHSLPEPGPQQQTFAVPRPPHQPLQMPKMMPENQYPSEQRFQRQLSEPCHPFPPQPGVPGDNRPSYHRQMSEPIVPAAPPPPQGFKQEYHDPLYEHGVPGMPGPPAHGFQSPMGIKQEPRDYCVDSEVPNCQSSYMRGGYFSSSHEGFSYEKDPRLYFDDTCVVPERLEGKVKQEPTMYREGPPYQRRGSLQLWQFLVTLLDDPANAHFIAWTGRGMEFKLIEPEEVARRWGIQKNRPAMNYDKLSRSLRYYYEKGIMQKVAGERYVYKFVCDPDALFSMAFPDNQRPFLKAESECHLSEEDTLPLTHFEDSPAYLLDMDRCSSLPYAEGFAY
# Outline: as §1
# HSF1 = HSF1 (Homo sapiens, UniProt Q00613 1-529); conditions: protein: recombinant; tags: N-terminal GST; chain copies: 3; dsDNA, one strand shown
# Sequence of HSF1 (Q00613 whole entry): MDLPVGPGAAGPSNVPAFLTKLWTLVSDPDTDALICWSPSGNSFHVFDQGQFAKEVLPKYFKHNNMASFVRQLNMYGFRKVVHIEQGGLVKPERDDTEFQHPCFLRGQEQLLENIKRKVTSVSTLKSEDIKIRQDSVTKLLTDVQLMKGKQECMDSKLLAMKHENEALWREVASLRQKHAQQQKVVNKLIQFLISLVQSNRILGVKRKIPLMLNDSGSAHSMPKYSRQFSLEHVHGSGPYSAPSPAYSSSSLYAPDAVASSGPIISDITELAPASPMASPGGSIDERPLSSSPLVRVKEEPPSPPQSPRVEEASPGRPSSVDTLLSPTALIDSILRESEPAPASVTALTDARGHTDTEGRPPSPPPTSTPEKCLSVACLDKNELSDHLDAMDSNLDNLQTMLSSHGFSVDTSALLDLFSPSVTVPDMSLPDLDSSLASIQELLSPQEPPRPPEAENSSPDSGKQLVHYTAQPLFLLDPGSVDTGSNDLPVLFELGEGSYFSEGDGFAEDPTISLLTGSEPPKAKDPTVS
# Outline: as §1
# SPIC = biological target: T2, SPIC (Homo sapiens, UniProt Q8N5J4 1-248); conditions: protein: recombinant; tags: N-terminal GST; dsDNA, one strand shown
# T2 sequence: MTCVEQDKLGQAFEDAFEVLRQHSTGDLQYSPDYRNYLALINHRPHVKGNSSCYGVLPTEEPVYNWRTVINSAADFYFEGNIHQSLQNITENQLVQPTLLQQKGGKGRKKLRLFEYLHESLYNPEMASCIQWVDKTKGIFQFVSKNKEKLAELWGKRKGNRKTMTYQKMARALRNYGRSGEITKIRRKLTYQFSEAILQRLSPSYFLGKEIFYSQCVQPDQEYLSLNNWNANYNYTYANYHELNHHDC
# Outline: as §1
# ELF4 = ELF4 (Homo sapiens, UniProt Q99607 1-663); conditions: protein: recombinant; tags: N-terminal GST; dsDNA, one strand shown
# Sequence of ELF4 (Q99607 whole entry): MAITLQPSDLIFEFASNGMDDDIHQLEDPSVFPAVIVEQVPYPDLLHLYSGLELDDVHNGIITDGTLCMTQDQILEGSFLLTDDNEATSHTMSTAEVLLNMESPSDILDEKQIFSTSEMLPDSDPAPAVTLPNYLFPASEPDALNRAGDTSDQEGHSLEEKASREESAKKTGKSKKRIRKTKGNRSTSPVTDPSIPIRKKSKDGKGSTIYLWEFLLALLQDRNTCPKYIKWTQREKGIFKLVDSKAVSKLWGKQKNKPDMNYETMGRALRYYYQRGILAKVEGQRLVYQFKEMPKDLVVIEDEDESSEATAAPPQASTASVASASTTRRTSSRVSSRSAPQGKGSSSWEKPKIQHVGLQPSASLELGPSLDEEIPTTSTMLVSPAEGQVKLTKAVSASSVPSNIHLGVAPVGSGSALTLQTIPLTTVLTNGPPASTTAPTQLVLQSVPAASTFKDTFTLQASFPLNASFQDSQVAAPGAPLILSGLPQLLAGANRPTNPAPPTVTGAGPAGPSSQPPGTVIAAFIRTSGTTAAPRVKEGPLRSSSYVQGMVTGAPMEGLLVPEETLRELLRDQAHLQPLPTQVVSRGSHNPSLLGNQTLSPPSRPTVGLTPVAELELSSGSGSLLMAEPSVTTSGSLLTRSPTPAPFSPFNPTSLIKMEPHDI
# Outline: as §1
# ELK4 = biological target: T3, ELK4 (Homo sapiens, UniProt P28324-2 1-405); conditions: protein: recombinant; tags: N-terminal GST; dsDNA, one strand shown
# T3 sequence: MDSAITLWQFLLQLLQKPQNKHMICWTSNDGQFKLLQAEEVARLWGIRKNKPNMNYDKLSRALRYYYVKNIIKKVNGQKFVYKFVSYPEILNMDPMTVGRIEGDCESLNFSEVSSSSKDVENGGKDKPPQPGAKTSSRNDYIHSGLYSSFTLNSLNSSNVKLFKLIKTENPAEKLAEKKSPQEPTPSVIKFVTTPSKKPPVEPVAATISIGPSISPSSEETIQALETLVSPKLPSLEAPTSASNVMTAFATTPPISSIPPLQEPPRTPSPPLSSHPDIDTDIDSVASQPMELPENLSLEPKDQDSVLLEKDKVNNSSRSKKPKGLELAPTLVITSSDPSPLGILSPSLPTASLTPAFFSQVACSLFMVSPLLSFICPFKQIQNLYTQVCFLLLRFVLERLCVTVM
# Outline: as §1
# ETV2 = biological target: T4, ETV2 (Homo sapiens, UniProt O00321 1-342); conditions: protein: recombinant; tags: N-terminal GST; dsDNA, one strand shown
# T4 sequence: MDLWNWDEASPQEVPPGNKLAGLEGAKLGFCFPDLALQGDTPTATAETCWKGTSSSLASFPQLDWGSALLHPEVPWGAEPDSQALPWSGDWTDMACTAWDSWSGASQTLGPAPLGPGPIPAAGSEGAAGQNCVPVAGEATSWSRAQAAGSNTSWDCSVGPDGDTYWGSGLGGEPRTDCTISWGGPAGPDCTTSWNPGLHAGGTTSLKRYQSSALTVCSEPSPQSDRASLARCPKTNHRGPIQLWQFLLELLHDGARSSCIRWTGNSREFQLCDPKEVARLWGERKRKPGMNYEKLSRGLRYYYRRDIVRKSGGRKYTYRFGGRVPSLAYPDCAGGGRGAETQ
# Outline: as §1
# ELF3 = biological target: T5, ELF3 (Homo sapiens, UniProt P78545 1-371); conditions: protein: recombinant; tags: N-terminal GST; dsDNA, one strand shown
# T5 sequence: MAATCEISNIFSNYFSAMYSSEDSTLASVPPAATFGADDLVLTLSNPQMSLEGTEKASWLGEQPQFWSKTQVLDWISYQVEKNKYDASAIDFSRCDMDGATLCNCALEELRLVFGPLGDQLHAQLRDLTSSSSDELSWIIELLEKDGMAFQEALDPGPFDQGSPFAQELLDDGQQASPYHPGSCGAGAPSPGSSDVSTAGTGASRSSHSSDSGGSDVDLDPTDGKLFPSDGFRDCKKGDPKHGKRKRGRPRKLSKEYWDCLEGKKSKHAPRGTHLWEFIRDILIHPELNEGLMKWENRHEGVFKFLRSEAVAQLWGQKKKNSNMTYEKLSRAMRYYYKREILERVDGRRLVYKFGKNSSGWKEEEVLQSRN
# Outline: as §1
# CRX = CRX (Homo sapiens, UniProt O43186 1-299); conditions: protein: recombinant; tags: N-terminal GST; dsDNA, one strand shown
# Sequence of CRX (O43186 whole entry): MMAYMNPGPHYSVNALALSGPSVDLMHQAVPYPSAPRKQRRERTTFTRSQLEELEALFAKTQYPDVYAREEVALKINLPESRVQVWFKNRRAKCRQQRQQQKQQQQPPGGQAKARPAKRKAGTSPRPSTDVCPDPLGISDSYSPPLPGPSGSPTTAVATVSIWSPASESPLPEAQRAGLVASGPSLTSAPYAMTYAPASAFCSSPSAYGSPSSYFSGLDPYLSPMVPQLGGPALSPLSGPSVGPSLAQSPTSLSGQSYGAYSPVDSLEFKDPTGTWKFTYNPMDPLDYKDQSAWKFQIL
# Outline: as §1
# ETV1 = ETV1 (Homo sapiens, UniProt P50549 1-477); conditions: protein: recombinant; tags: N-terminal GST; dsDNA, one strand shown
# Sequence of ETV1 (P50549 whole entry): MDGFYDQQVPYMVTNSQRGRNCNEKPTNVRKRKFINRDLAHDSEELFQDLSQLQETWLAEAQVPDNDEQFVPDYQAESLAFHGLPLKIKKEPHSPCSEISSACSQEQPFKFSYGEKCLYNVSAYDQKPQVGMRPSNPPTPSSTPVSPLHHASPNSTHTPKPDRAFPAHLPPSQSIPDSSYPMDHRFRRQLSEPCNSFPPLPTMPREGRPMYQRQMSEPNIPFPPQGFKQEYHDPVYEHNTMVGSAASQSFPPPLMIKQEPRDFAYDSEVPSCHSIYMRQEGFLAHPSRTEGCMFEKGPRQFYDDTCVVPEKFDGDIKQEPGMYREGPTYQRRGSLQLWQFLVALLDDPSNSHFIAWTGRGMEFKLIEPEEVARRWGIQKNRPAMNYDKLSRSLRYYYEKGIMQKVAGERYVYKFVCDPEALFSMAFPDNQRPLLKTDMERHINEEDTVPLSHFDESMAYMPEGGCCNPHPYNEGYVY
# Outline: as §1
sequence,measurement,setting,value
TCACGA,binding signal,FEV,"1.05 fold enrichment (6-mer frequency, TF over GST control)"
same,binding signal,ETV5,"1.09 fold enrichment (6-mer frequency, TF over GST control)"
same,binding signal,HSF1,"1.37 fold enrichment (6-mer frequency, TF over GST control)"
same,binding signal,SPIC,"1.1 fold enrichment (6-mer frequency, TF over GST control)"
same,binding signal,ELF4,"1.27 fold enrichment (6-mer frequency, TF over GST control)"
same,binding signal,ELK4,"1.19 fold enrichment (6-mer frequency, TF over GST control)"
same,binding signal,ETV2,"1.12 fold enrichment (6-mer frequency, TF over GST control)"
same,binding signal,ELF3,"1.17 fold enrichment (6-mer frequency, TF over GST control)"
same,binding signal,CRX,"1.1 fold enrichment (6-mer frequency, TF over GST control)"
same,binding signal,ETV1,"1.13 fold enrichment (6-mer frequency, TF over GST control)"
